Assay outcomes (PubChem BioAssay)
An excerpt weighted towards active compounds, which were near 1.4% of everything screened.
HER2 expr 66K: inhibitors of Her2 protein expression, primary screen, SKBR-3 cells, AlphaScreen, 66K library. SKBR-3 HER2 protein level, 18-24 h; active compounds read low. Receptor tyrosine-protein kinase erbB-2 (Homo sapiens), P04626. AID 645, 2007. HER2 level % of control, % at 10 µM. actives 0.69% (n = 65,000);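 active means HER2 level under 5% of the carrier-only control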;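 further: lower value means stronger loss of Her2 protein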
TNAP act mid DEA: human TNAP enzyme activators, primary screen, biochemical, luminescent, intermediate phosphate acceptor level; activation factor at 20 µM; purified TNAP, CDP-star luminescence, 100 mM DEA, 30 min; active compounds read high; scale: 0 levamisole-inhibited, 1 vehicle-only enzyme; Alkaline phosphatase, tissue-nonspecific isozyme (Homo sapiens), P05186; AID 813, 2007; 64,000 tested, under 10 active;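 active means activation factor of at least 2 at 20 µM, relative to controls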
SKBR3 24h inh: SK-BR-3 proliferation inhibitors, primary screen, cell-based, human, 24 h; AID 847, 2007; SK-BR-3 viability, CellTiter-Glo ATP luminescence; active compounds read low; viability, % at 10 µM; actives 0.47% (n = 41,000);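 active means viability at or below the median of all test compounds minus 3 SD, in both replicates if run twice, cut at about 45% in these data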
E coli RNAP: E. coli RNAP inhibitors, biochemical; inhibition, %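 (tested at 10 µM)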; E. coli RNA polymerase, fluorescence transcription assay; actives 0.2% (n = 62,000); AID 559, 2006; in the data active means inhibition above about 20%
BAP1 block: inhibitors of BAP1 deubiquitinase, primary screen, biochemical, Ub-AMC fluorescence, kinetic. Ubiquitin carboxyl-terminal hydrolase BAP1 (Homo sapiens), Q92560. AID 436, 2006. recombinant BAP1, Ub-AMC hydrolysis fluorescence kinetic; active compounds read low. calls only at 20 µM. actives 0.48% (n = 72,000);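 active means activity remaining at or below 50% of control, provided the compound also passes the data quality filters; inactive means the rest, including low values that fail the filters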
Target sequence (Q92560 whole entry, looked up): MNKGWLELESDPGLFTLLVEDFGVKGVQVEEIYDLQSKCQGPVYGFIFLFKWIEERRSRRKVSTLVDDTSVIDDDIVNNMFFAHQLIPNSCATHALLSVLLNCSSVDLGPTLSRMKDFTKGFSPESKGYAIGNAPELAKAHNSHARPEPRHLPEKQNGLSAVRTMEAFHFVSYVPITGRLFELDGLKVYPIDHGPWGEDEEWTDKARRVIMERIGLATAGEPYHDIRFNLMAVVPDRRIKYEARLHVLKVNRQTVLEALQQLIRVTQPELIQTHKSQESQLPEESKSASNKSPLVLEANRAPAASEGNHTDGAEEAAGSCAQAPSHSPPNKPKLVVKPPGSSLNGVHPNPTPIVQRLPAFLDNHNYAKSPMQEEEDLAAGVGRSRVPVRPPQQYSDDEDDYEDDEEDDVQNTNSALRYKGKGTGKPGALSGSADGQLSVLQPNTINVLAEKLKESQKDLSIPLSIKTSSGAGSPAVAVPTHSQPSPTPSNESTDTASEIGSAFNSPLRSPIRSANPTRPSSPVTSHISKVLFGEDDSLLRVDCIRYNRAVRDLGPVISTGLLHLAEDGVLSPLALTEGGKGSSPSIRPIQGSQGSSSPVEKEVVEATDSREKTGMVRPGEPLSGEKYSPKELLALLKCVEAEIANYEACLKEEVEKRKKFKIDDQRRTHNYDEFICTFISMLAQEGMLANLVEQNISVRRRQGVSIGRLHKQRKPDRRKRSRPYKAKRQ
Numbers stand for hits; – = inactive; ? = inconclusive; · = no result given; + = active, no number.

SMILES	HER2 expr 66K	TNAP act mid DEA	SKBR3 24h inh	E coli RNAP	BAP1 block
O=S(=O)(c1ccc2ccccc2c1)N1CCCCC1	–	–	·	–	–
CCCCCNC(=O)C(C#N)c1nc2ccccc2nc1N1CCCC1 (configuration not stated)	-23	–	–	–	–
CCCSc1nnc2c(n1)OC(c1ccc(N(C)C)cc1)Nc1ccccc1-2 (configuration not stated)	·	·	·	·	–
COc1cc(NS(=O)(=O)c2ccc(NC(=O)C(C)C)cc2)nc(OC)n1	·	·	·	·	–
Cc1cc(C)nc(N2CCCC(C(=O)NCCc3ccccc3F)C2)n1 (configuration not stated)	–	–	43	–	–
COC(=O)c1[nH]c2ccc(Br)cc2c1NC(=O)C(C)N1CCN(C2CCCCC2)CC1 (configuration not stated)	-4.8	–	–	–	–
CCOC(=O)Cn1nnnc1CN(Cc1ccc(OC)cc1)Cc1cc2cc(C)cc(C)c2[nH]c1=O	–	–	–	–	–
Cc1ccc(S(=O)(=O)N2CCN(C(=O)N3CCOCC3)C2C)cc1 (configuration not stated)	-30	–	–	–	–
COc1ccc2[nH]c(=O)c(CN(Cc3ccccc3OC)Cc3nnnn3CC3CCCO3)cc2c1 (configuration not stated)	–	–	·	–	·
COc1cc(C(=O)N2CCN(C(=O)c3c(OC)cccc3OC)CC2)cc(OC)c1OC	·	·	·	·	–
Clc1ccc(-c2nnc(-c3ccccc3)o2)c(Cl)c1	-26	–	·	–	–
COc1ccc(C2C(C(C)=O)=C(O)C(=O)N2CCN(C)C)cc1OC (configuration not stated)	–	–	–	–	–
Cc1ccc(Cn2c3ccccc3c3cn[nH]c(=O)c32)cc1	–	–	·	74	–
CCCCCCCCCCCCCCCCOCC(COCC(F)(F)F)OP(=O)(O)OCO (configuration not stated)	·	·	·	·	+
COc1ccccc1CN(Cc1cc2cc(C)ccc2[nH]c1=O)Cc1nnnn1CC1CCCO1 (configuration not stated)	–	–	37	–	–
CN1CCN(CCCNc2nc3ccccc3c3nc(-c4ccccc4)nn23)CC1	-10	–	·	–	–
CCOC(=O)c1c(-c2cccs2)csc1NC(=O)c1ccco1	-28	–	–	–	·
CC(C)COC(=O)N1CC(O)CC1C(=O)O (configuration not stated)	-14	–	–	–	–
O=C(N1CCOCC1)N1CCCC(c2nc(-c3cccs3)no2)C1 (configuration not stated)	–	–	·	–	–
Cc1ccc(S(=O)(=O)N2CCN(C(=O)N3CCOCC3)C2c2ccc(N(C)C)cc2)cc1 (configuration not stated)	–	–	–	–	–
CC(C)(C)c1cc(Cl)c(O)c(N=Cc2ccccc2O)c1	·	·	·	·	–
CCN(CC)c1ccc2c(c1)oc(=O)c1c(Cl)cc(=O)oc12	-17	–	·	–	–
O=C(OCC(=O)N1CCc2ccccc21)c1cccnc1	–	–	41	–	–
Cc1ccc(-n2nc3c(c2NC(=O)c2ccccc2Cl)CSC3)c(C)c1	·	·	·	·	–
CCOC(=O)N1CCN(S(=O)(=O)c2ccc(C)cc2)C1c1ccccc1 (configuration not stated)	–	–	–	–	·
SMILES	HER2 expr 66K	TNAP act mid DEA	SKBR3 24h inh	E coli RNAP	BAP1 block
CCCCOCCCNC(=O)N[C@H](C(=O)OC)C(C)C	–	–	–	–	–
CCOCCn1c(CN2CCN(CC)CC2)nc2c1c(=O)n(C)c(=O)n2C	–	–	·	22	–
Cc1[nH]c2c(ccc3ccccc32)c(=O)c1CN1CCCCCC1	·	·	·	·	–
Cc1cc(C)c2nc(Nc3nc(C)cc(=O)[nH]3)nc(C)c2c1	0.2	–	·	–	–
CCOc1cc(-c2noc(-c3ccncc3)n2)cc(Br)c1OC	–	–	29	–	–
c1ccc(CNC2=NCCC2)nc1	-27	–	·	–	–
COCCN(CCOC)S(=O)(=O)c1ccc(C(=O)Nc2nnc(C3CC3)o2)cc1	–	–	–	–	–
CCN(CC)c1ccc2c(C)c(-c3ccc(N)cc3)c(=O)oc2c1	–	–	–	–	–
O=C(Cc1ccccc1)N1CCCC(c2nc(-c3cccs3)no2)C1 (configuration not stated)	–	–	41	–	–
Cc1ccc2c(c1)N(C)C(=O)CC(c1ccccc1)=N2	·	·	·	·	–
COCCCN1C(=O)C(=O)/C(=C(/O)c2ccc(OCC(C)C)cc2)C1c1cccnc1 (configuration not stated)	-21	–	–	–	–
CCOC(=O)C1=C(C)NC2=C(C(=O)CCC2)C1c1ccccc1OC (configuration not stated)	·	·	·	·	–
Clc1ccc(CSc2nnc([C@@H]3CCCN3)o2)cc1Cl	–	–	–	–	–
CCCc1[nH]n(-c2nc3ccccc3s2)c(=O)c1C=NCCN1CCOCC1	–	–	–	–	–
OCCCc1nc2n(n1)C(c1cccs1)C=C(c1ccccc1)N2 (configuration not stated)	–	–	·	–	·
C=CCOC(=O)C1=C(C)NC2=C(C(=O)CCC2)C1c1ccccc1OC (configuration not stated)	·	·	·	·	–
COc1ccc(NCc2nnc(SCC(=O)c3ccc(OC)cc3)n2C)cc1	-43	–	–	–	–
CCOC(=O)Cn1nnnc1CN(Cc1ccc(OC)cc1)Cc1cc2cc(C)ccc2[nH]c1=O	–	–	39	–	–
OCCCc1nc2n(n1)C(c1ccccc1)C=C(c1ccc(F)cc1)N2 (configuration not stated)	-30	·	–	·	–
O=C(CSc1ccc2nnc(-c3cccnc3)n2n1)NCc1ccc2c(c1)OCO2	-17	–	·	–	–
C=CCSC1=N/C(=C\C=C\c2ccco2)C(=O)S1	2.1	–	·	·	–
CCN(CC)c1ccc2c(Cl)c(Br)c(=O)oc2c1	-27	–	?	–	·
CCCCn1c(=N)n(CC(O)c2ccc(OCC)cc2)c2ccccc21 (configuration not stated)	·	·	·	·	–
N#CCN1CCn2c3c(c4cc(C5CCCCC5)ccc42)CCCC31 (configuration not stated)	·	·	·	·	–
CCCCNC(=O)OCCNC(=O)NC	-55	–	–	–	–
SMILES	HER2 expr 66K	TNAP act mid DEA	SKBR3 24h inh	E coli RNAP	BAP1 block
CCOC(=O)N1CCN(CC(=O)Nc2ccc(OC)cc2)CC1	–	–	·	–	–
CCCC(=O)N1CCN(c2ccc(NC(=O)c3cc4ccccc4o3)cc2Cl)CC1	-9.9	–	6.2	–	·
CCOC(=O)Cc1c(C)c2ccc(N(CC)CC)cc2oc1=O	–	–	–	–	·
COc1cccc(CNC(=O)Cn2c(=O)oc3ccccc32)c1OC	–	–	·	–	–
COc1ccc(C(=S)N2CCN(c3cccc(Cl)c3)CC2)cc1	·	·	·	·	–
OCCN1CCN(CCCN2c3ccccc3Sc3ccc(C(F)(F)F)cc32)CC1	-9.1	–	16	–	–
COc1cc(C2c3c(oc4c(C)cc(C)cc4c3=O)C(=O)N2Cc2cccnc2)ccc1O (configuration not stated)	–	–	35	–	–
Nc1ccc(C(=O)Nc2ccc(-c3nc4cc(N)ccc4o3)cc2)cc1	·	·	·	·	–
O=C(Nc1ccc2c(c1)OCO2)c1cnn2cccnc12	-21	–	–	–	–
